Measurements taken from publication PMC7862700, “An all-to-all approach to the identification of sequence-specific readers for epigenetic DNA modifications on cytosine”.

Experiments:
Assay in all cases: DAPPL (digital affinity profiling via proximity ligation, sequencing); 10 mM Tris-HCl pH 7.5, 50 mM NaCl, 1 mM DTT, 4% glycerol, room temperature, 30 min; GST-TFs on glutathione beads, 16-mer random dsDNA library, 0.1% formaldehyde crosslink after washing; high values mean tight binding
FEV = target: T1, FEV (Homo sapiens, UniProt Q99581 1-238); conditions: protein: recombinant; tags: N-terminal GST; dsDNA, one strand shown
T1 sequence: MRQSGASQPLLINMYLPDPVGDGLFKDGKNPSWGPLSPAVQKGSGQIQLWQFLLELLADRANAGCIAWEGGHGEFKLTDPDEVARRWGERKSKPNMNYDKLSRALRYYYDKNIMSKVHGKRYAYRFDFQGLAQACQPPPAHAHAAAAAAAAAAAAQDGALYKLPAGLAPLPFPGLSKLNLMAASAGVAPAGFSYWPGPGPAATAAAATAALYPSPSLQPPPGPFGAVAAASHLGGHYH
Procedure, shortened: (§1)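 Pools of DNA-barcoded human transcription factors, expressed in yeast as GST fusions on glutathione beads and combined with a tag-only sample, were incubated with 200 nmole of a 16-mer random double-stranded DNA library. Incubation took 30 min at room temperature in Tris/NaCl/DTT/glycerol buffer and was followed by washing, 0.1% formaldehyde crosslinking, proximity ligation (BsaI/T4 ligase, 1 h, 37 °C), PCR amplification and sequencing on an Illumina NextSeq500. Binding signal is the ratio of a hexamer's read frequency for a factor to its frequency for the tag-only sample.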

ETV5 = ETV5 (Homo sapiens, UniProt P41161 1-510); conditions: protein: recombinant; tags: N-terminal GST; dsDNA, one strand shown
Sequence of ETV5 (P41161 whole entry): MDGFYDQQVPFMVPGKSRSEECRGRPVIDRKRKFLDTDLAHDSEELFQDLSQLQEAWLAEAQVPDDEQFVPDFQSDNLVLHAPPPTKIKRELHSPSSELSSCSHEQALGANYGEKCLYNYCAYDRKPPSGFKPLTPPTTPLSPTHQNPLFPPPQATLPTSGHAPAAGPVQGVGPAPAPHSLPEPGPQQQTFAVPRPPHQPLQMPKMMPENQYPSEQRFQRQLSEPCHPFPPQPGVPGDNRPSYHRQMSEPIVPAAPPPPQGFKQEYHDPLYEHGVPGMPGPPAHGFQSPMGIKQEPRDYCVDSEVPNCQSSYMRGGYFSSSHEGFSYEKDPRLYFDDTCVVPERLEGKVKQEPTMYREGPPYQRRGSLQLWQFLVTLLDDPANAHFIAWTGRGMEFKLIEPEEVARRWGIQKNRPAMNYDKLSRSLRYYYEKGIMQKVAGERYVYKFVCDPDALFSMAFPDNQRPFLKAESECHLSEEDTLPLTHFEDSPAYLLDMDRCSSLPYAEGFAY
Procedure, shortened: as §1

HSF1 = HSF1 (Homo sapiens, UniProt Q00613 1-529); conditions: protein: recombinant; tags: N-terminal GST; chain copies: 3; dsDNA, one strand shown
Sequence of HSF1 (Q00613 whole entry): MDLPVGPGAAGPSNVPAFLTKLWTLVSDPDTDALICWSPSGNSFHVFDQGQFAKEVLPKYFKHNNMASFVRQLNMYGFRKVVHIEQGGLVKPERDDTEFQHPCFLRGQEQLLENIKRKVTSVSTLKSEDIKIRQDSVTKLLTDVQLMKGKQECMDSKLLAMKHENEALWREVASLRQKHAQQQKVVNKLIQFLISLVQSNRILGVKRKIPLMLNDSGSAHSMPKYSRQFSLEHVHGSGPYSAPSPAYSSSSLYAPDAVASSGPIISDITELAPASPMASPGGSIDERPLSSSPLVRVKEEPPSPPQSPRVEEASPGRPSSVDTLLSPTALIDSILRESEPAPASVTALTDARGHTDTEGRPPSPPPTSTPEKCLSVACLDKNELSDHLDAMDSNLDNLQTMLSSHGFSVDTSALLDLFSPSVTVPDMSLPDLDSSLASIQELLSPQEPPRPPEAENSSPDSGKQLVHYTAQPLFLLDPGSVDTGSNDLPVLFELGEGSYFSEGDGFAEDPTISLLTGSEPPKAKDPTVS
Procedure, shortened: as §1

SPIC = target: T2, SPIC (Homo sapiens, UniProt Q8N5J4 1-248); conditions: protein: recombinant; tags: N-terminal GST; dsDNA, one strand shown
T2 sequence: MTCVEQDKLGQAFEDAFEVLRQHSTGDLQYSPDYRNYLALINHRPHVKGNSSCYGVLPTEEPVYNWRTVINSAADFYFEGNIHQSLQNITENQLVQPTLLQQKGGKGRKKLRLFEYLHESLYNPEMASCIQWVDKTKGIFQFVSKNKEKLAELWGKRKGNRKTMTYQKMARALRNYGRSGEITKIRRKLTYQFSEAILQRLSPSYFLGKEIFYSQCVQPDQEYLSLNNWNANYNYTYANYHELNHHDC
Procedure, shortened: as §1

ELF4 = ELF4 (Homo sapiens, UniProt Q99607 1-663); conditions: protein: recombinant; tags: N-terminal GST; dsDNA, one strand shown
Sequence of ELF4 (Q99607 whole entry): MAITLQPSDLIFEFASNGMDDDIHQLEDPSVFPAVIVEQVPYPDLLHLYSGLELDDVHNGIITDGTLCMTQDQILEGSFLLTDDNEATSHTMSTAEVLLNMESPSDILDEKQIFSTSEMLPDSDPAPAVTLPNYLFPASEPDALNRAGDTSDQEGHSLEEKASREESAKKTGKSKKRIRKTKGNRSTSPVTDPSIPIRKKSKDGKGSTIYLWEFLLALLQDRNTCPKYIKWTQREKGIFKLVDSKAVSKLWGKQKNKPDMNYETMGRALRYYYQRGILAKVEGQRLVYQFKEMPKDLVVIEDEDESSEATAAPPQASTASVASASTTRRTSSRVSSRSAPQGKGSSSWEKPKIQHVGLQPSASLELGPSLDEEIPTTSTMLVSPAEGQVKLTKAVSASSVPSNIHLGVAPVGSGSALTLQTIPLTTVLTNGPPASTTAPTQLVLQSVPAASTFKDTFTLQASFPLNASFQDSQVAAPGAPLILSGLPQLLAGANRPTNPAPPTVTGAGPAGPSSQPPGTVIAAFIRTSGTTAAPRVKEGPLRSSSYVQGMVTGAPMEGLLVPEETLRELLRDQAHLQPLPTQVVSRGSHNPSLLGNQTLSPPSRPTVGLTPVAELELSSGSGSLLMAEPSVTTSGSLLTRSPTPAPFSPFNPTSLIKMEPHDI
Procedure, shortened: as §1

ELK4 = target: T3, ELK4 (Homo sapiens, UniProt P28324-2 1-405); conditions: protein: recombinant; tags: N-terminal GST; dsDNA, one strand shown
T3 sequence: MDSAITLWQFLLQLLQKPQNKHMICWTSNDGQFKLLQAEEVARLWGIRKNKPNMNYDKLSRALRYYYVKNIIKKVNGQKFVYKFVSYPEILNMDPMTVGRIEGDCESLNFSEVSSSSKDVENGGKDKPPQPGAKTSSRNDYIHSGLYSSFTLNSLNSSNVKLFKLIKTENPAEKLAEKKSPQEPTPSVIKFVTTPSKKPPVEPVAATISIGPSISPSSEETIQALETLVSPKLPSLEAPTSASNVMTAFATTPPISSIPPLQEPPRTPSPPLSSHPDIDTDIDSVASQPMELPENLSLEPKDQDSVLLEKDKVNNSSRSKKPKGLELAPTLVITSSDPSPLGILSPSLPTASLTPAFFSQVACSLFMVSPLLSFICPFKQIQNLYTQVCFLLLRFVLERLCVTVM
Procedure, shortened: as §1

ETV2 = target: T4, ETV2 (Homo sapiens, UniProt O00321 1-342); conditions: protein: recombinant; tags: N-terminal GST; dsDNA, one strand shown
T4 sequence: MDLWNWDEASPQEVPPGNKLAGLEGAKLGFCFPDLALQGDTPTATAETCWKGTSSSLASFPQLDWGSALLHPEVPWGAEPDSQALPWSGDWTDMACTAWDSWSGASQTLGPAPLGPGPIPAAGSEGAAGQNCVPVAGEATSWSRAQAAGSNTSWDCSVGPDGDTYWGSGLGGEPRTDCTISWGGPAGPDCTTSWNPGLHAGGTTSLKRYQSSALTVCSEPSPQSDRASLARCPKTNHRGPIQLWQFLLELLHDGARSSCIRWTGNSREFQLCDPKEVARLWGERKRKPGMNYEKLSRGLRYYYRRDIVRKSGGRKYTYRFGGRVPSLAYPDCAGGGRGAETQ
Procedure, shortened: as §1

ELF3 = target: T5, ELF3 (Homo sapiens, UniProt P78545 1-371); conditions: protein: recombinant; tags: N-terminal GST; dsDNA, one strand shown
T5 sequence: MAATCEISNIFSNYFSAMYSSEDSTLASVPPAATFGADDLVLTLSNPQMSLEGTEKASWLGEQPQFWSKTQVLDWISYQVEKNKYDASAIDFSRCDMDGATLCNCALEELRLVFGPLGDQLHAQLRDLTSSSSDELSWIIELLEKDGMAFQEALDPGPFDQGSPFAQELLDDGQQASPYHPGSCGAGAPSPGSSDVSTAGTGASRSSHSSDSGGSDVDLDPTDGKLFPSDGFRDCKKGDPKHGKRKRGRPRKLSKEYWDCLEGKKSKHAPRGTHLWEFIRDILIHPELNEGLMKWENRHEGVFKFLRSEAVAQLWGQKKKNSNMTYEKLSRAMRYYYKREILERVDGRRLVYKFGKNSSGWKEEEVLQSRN
Procedure, shortened: as §1

CRX = CRX (Homo sapiens, UniProt O43186 1-299); conditions: protein: recombinant; tags: N-terminal GST; dsDNA, one strand shown
Sequence of CRX (O43186 whole entry): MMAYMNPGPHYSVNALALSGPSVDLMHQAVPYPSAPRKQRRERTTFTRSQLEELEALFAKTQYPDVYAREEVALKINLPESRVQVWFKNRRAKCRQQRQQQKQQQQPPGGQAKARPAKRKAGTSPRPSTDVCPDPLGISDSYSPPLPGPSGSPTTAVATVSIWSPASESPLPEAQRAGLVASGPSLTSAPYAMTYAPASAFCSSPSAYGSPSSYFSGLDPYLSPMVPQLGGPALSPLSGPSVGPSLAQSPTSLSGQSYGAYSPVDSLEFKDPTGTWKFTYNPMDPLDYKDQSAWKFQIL
Procedure, shortened: as §1

ETV1 = ETV1 (Homo sapiens, UniProt P50549 1-477); conditions: protein: recombinant; tags: N-terminal GST; dsDNA, one strand shown
Sequence of ETV1 (P50549 whole entry): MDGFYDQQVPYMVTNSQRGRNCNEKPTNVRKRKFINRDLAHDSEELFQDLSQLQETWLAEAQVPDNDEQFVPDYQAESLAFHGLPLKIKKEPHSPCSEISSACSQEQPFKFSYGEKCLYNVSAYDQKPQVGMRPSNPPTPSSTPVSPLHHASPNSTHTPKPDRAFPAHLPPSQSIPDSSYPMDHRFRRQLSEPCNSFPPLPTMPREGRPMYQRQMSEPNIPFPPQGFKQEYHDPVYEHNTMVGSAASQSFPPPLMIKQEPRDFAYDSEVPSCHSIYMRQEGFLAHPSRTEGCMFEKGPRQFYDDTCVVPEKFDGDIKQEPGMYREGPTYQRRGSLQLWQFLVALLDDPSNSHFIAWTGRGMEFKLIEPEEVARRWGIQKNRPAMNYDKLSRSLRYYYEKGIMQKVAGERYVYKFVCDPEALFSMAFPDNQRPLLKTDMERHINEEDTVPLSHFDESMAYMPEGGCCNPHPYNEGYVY
Procedure, shortened: as §1

Row | Sequence | binding signal (FEV) | binding signal (ETV5) | binding signal (HSF1) | binding signal (SPIC) | binding signal (ELF4) | binding signal (ELK4) | binding signal (ETV2) | binding signal (ELF3) | binding signal (CRX) | binding signal (ETV1)
1 | TGAGCT | 1.09 fold enrichment (6-mer frequency, TF over GST control) | 1.07 fold enrichment (6-mer frequency, TF over GST control) | 1.06 fold enrichment (6-mer frequency, TF over GST control) | 1.03 fold enrichment (6-mer frequency, TF over GST control) | 1.1 fold enrichment (6-mer frequency, TF over GST control) | 1.17 fold enrichment (6-mer frequency, TF over GST control) | 1.19 fold enrichment (6-mer frequency, TF over GST control) | 1.23 fold enrichment (6-mer frequency, TF over GST control) | 1.35 fold enrichment (6-mer frequency, TF over GST control) | 1.09 fold enrichment (6-mer frequency, TF over GST control)
2 | GTCTTA | 1.07 fold enrichment (6-mer frequency, TF over GST control) | 1.14 fold enrichment (6-mer frequency, TF over GST control) | 1.35 fold enrichment (6-mer frequency, TF over GST control) | 1.07 fold enrichment (6-mer frequency, TF over GST control) | 1.08 fold enrichment (6-mer frequency, TF over GST control) | 1.04 fold enrichment (6-mer frequency, TF over GST control) | 1.14 fold enrichment (6-mer frequency, TF over GST control) | 1.16 fold enrichment (6-mer frequency, TF over GST control) | 1.94 fold enrichment (6-mer frequency, TF over GST control) | 1.15 fold enrichment (6-mer frequency, TF over GST control)
3 | ATCACT | 1.25 fold enrichment (6-mer frequency, TF over GST control) | 1.2 fold enrichment (6-mer frequency, TF over GST control) | 1.14 fold enrichment (6-mer frequency, TF over GST control) | 1.34 fold enrichment (6-mer frequency, TF over GST control) | 1.23 fold enrichment (6-mer frequency, TF over GST control) | 1.45 fold enrichment (6-mer frequency, TF over GST control) | 1.29 fold enrichment (6-mer frequency, TF over GST control) | 1.35 fold enrichment (6-mer frequency, TF over GST control) | 1.29 fold enrichment (6-mer frequency, TF over GST control) | 1.2 fold enrichment (6-mer frequency, TF over GST control)
4 | TTTCCT | 2.34 fold enrichment (6-mer frequency, TF over GST control) | 2.73 fold enrichment (6-mer frequency, TF over GST control) | 1.73 fold enrichment (6-mer frequency, TF over GST control) | 2.42 fold enrichment (6-mer frequency, TF over GST control) | 2.19 fold enrichment (6-mer frequency, TF over GST control) | 2.04 fold enrichment (6-mer frequency, TF over GST control) | 2.49 fold enrichment (6-mer frequency, TF over GST control) | 2.44 fold enrichment (6-mer frequency, TF over GST control) | 1.56 fold enrichment (6-mer frequency, TF over GST control) | 2.43 fold enrichment (6-mer frequency, TF over GST control)
5 | ATCCAC | 1.14 fold enrichment (6-mer frequency, TF over GST control) | 1.18 fold enrichment (6-mer frequency, TF over GST control) | 1.36 fold enrichment (6-mer frequency, TF over GST control) | 1.24 fold enrichment (6-mer frequency, TF over GST control) | 1.22 fold enrichment (6-mer frequency, TF over GST control) | 1.32 fold enrichment (6-mer frequency, TF over GST control) | 1.23 fold enrichment (6-mer frequency, TF over GST control) | 1.14 fold enrichment (6-mer frequency, TF over GST control) | 1.48 fold enrichment (6-mer frequency, TF over GST control) | 1.2 fold enrichment (6-mer frequency, TF over GST control)
6 | ATAAAC | 1.13 fold enrichment (6-mer frequency, TF over GST control) | 1.19 fold enrichment (6-mer frequency, TF over GST control) | 1.27 fold enrichment (6-mer frequency, TF over GST control) | 1.2 fold enrichment (6-mer frequency, TF over GST control) | 1.16 fold enrichment (6-mer frequency, TF over GST control) | 1.13 fold enrichment (6-mer frequency, TF over GST control) | 1.19 fold enrichment (6-mer frequency, TF over GST control) | 1.13 fold enrichment (6-mer frequency, TF over GST control) | 1.5 fold enrichment (6-mer frequency, TF over GST control) | 1.11 fold enrichment (6-mer frequency, TF over GST control)
7 | CTTACT | 1.17 fold enrichment (6-mer frequency, TF over GST control) | 1.28 fold enrichment (6-mer frequency, TF over GST control) | 1.34 fold enrichment (6-mer frequency, TF over GST control) | 1.1 fold enrichment (6-mer frequency, TF over GST control) | 1.36 fold enrichment (6-mer frequency, TF over GST control) | 1.12 fold enrichment (6-mer frequency, TF over GST control) | 1.39 fold enrichment (6-mer frequency, TF over GST control) | 1.24 fold enrichment (6-mer frequency, TF over GST control) | 1.58 fold enrichment (6-mer frequency, TF over GST control) | 1.23 fold enrichment (6-mer frequency, TF over GST control)
